SARS PLpro yeast: SARS-CoV PLP inhibition in yeast. S. cerevisiae expressing SARS-CoV PLpro, growth rescue. 330,000 compounds, 0.19% hits. Potency, µM (doses to about 32.9 µM), actives largely listed as activators; calls by dose curve; further: nearly all actives have a fitted effect of over 55% in size
AmpC detergent: AmpC beta-lactamase inhibition with detergent present; AID 485294; Potency, µM (highest dose often 114 µM), usual class: inhibitors; AmpC hydrolysis of nitrocefin, absorbance 480 nm, 0.01% Triton; 370,000 compounds, 0.041% hits; further: nearly all actives have a fitted effect of over 25% in size
Target sequence (P00811 whole entry, looked up): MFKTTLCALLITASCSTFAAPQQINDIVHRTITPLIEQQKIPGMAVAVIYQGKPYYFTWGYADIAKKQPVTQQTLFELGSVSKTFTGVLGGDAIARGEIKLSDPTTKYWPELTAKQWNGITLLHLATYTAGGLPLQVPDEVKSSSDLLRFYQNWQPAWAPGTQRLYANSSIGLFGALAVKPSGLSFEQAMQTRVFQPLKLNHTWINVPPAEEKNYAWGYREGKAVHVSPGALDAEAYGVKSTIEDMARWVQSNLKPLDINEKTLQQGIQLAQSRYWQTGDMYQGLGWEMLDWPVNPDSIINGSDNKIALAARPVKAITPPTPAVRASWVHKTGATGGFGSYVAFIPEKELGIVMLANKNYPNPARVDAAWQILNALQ
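20 mM phosphate pH 7.0 + 0.01% (detergent screen) or 0.0001% Triton X-100; 5.3 nM AmpC reagent; cpd preinc 15 min RT; nitrocefin (800 uM stock) to start; A480 q20 s × 4 min; Activity was normalised to no-enzyme and no-compound control wells.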
VACV mCherry inh: vaccinia inhibition (mCherry reporter); Vaccinia virus mCherry reporter infection, fluorescence; Potency, µM (doses to about 36.5 µM), hits mostly inhibitors; 310,000 compounds, 0.63% hits; AID 720579; calls by dose curve; tested in A549 cells; further: nearly all actives have a fitted effect of over 35% in size
VACV Venus inh: inhibitors of vaccinia virus (Venus reporter) | Potency, µM (titrated, usually from 36.5 µM), hits mostly inhibitors | Vaccinia virus Venus reporter expression, fluorescence | AID 720580 | 330,000 compounds, 0.46% hits; calls by dose curve; tested in A549 cells; further: nearly all actives have a fitted effect of over 30% in size
AmpC no deterg: blocks E. coli AmpC beta-lactamase in detergent-free assay. P00811. 330,000 compounds, 0.52% hits. AmpC nitrocefin hydrolysis, absorbance 480 nm, 0.0001% Triton. AID 485341. Potency, µM (series often up to 57.1 µM), usual class: inhibitors; further: nearly all actives have a fitted effect of over 20% in size
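AmpC (5.3 nM in the dispensed reagent) in 20 mM phosphate pH 7.0 with 0.01% (detergent screen) or 0.0001% Triton X-100 was preincubated with compounds for 15 min at room temperature. Nitrocefin was then added from an 800 uM solution, and hydrolysis was followed at 480 nm.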
Hits are given with their value; - = inactive; ? = inconclusive; . = no result given; [ ] = dose if it differs, or a comment. An excerpt weighted towards active compounds, which were near 1.3% of everything screened. Unless noted, the call rests on the fitted dose curve; in most records, active means well fitted curve in the direction sought with a large enough effect; inconclusive means small, poorly fitted or top-dose-only effect, or another doubt; inactive means no such curve, though single readings can be large; an effect the other way counts as inactive or inconclusive.

SMILES | SARS PLpro yeast | AmpC detergent | VACV mCherry inh | VACV Venus inh | AmpC no deterg
Cc1cnc(C)c(Nc2nc(C(N)Cc3ccc(C(F)(F)F)cc3)cs2)n1 (configuration not stated) | . | . | 11µM | ? | .
COc1ccc(S(=O)(=O)N2CCCC2CNC(=O)C(=O)NCc2ccccc2)cc1 (configuration not stated) | - | ? | ? | - | 31.6µM
C=CC(=O)N1C/C(=C/c2ccc(Cl)cc2)C(=O)/C(=C\c2ccc(Cl)cc2)C1 | . | . | 2.8µM | 5.6µM | .
COC(=O)[C@@H]1CCCN1Cc1ccc2c(c1)CN(Cc1ccc3c(c1)CCCN3C)CCO2 | . | . | - | - | .
Cc1ccc(-c2[nH]ncc2/C=N/n2c(COc3ccccc3)nc3ccccc3c2=O)cc1 | - | - | - | ? | -
O=S(=O)(N/N=C/c1ccc(N2CCOCC2)cc1)c1ccc(Br)cc1 | - | ? | . | . | 11µM
Cc1ccc(CNc2ncnc3sc(C(=O)N4CCCC(C(N)=O)C4)c(C)c23)o1 (configuration not stated) | . | . | - | - | .
COCCN(C)C(=O)c1cnn(-c2ncc3c(n2)-c2ccccc2CCC3)c1C1CC1 | . | . | - | - | .
Cc1ccc(OCc2nnc(SCc3cc(=O)[nH]c4ccccc34)n2-c2ccccc2)cc1 | - | - | ? | 10µM | -
N#C/C(C(=O)Nc1ccc(Cl)cc1)=C(/S)Nc1ccccc1 | - | 39.8µM | ? | - | ?
Cc1ccc(S(=O)(=O)NC(CC(=O)N2CCC3(CC2)OCCO3)c2ccco2)cc1 (configuration not stated) | - | - | . | - | -
O=C(C[n+]1cccc2cccc(O)c21)c1ccc2ccccc2c1 | . | . | - | - | .
COC(=O)C1C(=O)C(C(=O)/C=C/c2ccccc2)C(=O)CC1(C)C (configuration not stated) | - | - | 11.2µM | ? | -
O=C(CSc1nc(=O)n(CCN2CCOCC2)c2c1CCC2)Nc1ccc(F)cc1F | . | - | -[7.34 µM] | -[7.34 µM] | .
CC1CC(C)C(=O)[C@H](C(O)CC2CC(=O)NC(=O)C2)C1 (some centres not stated) | . | . | 2µM | 0.89µM | .
COc1ccc(CNC(=O)Nc2nc(C(N)CCc3ccccc3)cs2)cc1 (configuration not stated) | . | . | - | - | .
C/C(Cl)=C/CC1(CN2CCCC2=O)C(=O)NC(=O)NC1=O | - | 28.2µM | - | - | -
CCc1ccc(/C=C2/SC(N3CCOCC3)=NC2=O)cc1 | - | - | -[7.34 µM] | -[7.34 µM] | -
C=C1CCC[C@]2(C)C[C@H]3OC(=O)C(CNC(C)CC)[C@H]3CC12 (some centres not stated) | - | - | . | . | -
COc1ccccc1C1CN(CCNC(=O)c2cnsn2)Cc2ccccc2O1 (configuration not stated) | . | . | - | - | .
C=C(C)COc1ccc(-c2n[nH]c(C)c2-c2ccc(OC)cc2)c(O)c1 | - | - | . | 10µM | -
Cc1ccc(CSc2nnc(SCC(=O)N/N=C/c3c(C)nn(-c4ccccc4)c3C)s2)cc1 | - | - | - | - | -
c1ccc(CCNc2ccnc3cc4ccccc4cc23)cc1 | - | - | ? | ? | 17.8µM
C=CC(=O)N1C/C(=C/c2ccccc2)C(=O)/C(=C\c2ccccc2)C1 | . | . | ? | 8.9µM | .
N#Cc1c(-c2ccccc2)cc(-c2ccco2)c(C#N)c1N | - | - | . | . | 14.1µM
SMILES | SARS PLpro yeast | AmpC detergent | VACV mCherry inh | VACV Venus inh | AmpC no deterg
CN(c1ccccc1C(=O)NCC1CCCO1)S(C)(=O)=O (configuration not stated) | - | - | . | . | 0.159µM
CCCNC(=O)COC(=O)c1ccccc1C(=O)c1ccc(Cl)c([N+](=O)[O-])c1 | - | ? | ? | 14.1µM | -
CN(C)c1nc2cc3c(cc2cc1CN(CC1CCCO1)C(=O)/C=C/c1cccs1)OCO3 (configuration not stated) | . | . | - | - | .
Cc1cc(C)c(C)c(S(=O)(=O)ON2C(=O)c3ccccc3C2=O)c1C | - | 56µM | - | - | -
Cc1ccc(S(=O)(=O)N2CCN(CCc3ccccc3)CC2)c(C)c1 | - | - | ? | ? | -
NC(Cc1ccc(C(F)(F)F)cc1)c1csc(Nc2ccccn2)n1 (configuration not stated) | . | . | 11µM | ? | .
NS(=O)(=O)c1ccc(O)c(N2C(=O)c3cccc4c(C(=O)c5ccccc5)ccc(c34)C2=O)c1 | - | - | . | . | 10µM
Nc1nc(F)nc2c1ncn2[C@@H]1O[C@H](CO)[C@@H](O)[C@@H]1O | - | ? | 3.2µM | 7.1µM | -
NC(=O)c1ccccc1-c1noc(-c2ccccc2F)n1 | - | - | . | . | -
CSc1ccc(-c2ccc3c(c2)CC(CNC(=O)Cn2nc(C)nc2C)O3)cc1 (configuration not stated) | . | . | - | - | .
CCOC(=O)Cn1c(-c2nonc2NC(=O)c2ccccc2F)nc2ccccc21 | - | - | 10µM | - | -
O=C(Nc1nc(-c2ccccn2)cs1)c1ccco1 | - | - | 2.5µM | ? | -
COc1cccc(-c2cc(NC=O)c3ncc(-c4ccc(C(C)=O)cc4)n3c2)c1 | . | . | - | ? | .
O=C(CN1CCN(c2ccccc2)CC1)Nc1ccccc1Cl | - | - | . | . | -[2.29 µM]
COCc1c(C(=O)NC2CCCC2)cnn1-c1nccc(-c2cc(C)sc2C)n1 | . | . | - | - | .
Oc1ccc(C[C@H]2CNCCN2CCc2cc(C(F)(F)F)cc(C(F)(F)F)c2)cc1 | - | ? | - | - | -
N#Cc1c(-c2ccco2)cc(-c2ccccc2)[nH]c1=O | - | - | . | . | -
Cc1ccc(S(=O)(=O)ON2C(=O)c3ccccc3C2=O)c(C)c1 | - | 79µM | - | - | -
O=C(NCc1ccc2c(c1)OCO2)c1ccc2c(c1)N(Cc1ccc(F)cc1)C(=O)c1ccccc1S2=O (configuration not stated) | . | - | - | - | .
O=[N+]([O-])c1ccc(N/N=C/c2cccc(O)c2)cc1 | - | - | - | - | -
C/C(=N\NC(=O)c1ccc(NS(=O)(=O)c2cccs2)cc1)c1ccc2c(c1)OCO2 | - | - | - | - | 18µM
COc1ccc(NC(=O)/C(Cl)=C(/Cl)S(=O)Cc2ccc(Cl)cc2)cn1 (configuration not stated) | - | - | 5.62µM | 7.94µM | -
COc1ccc(S(=O)(=O)N2C[C@H]3CON(C)[C@H]3C[C@H]2c2ccc(-c3cc4ccccc4o3)cc2)cc1 | . | . | - | - | .
CNC(=S)N/N=C(\C)c1ccc2c(c1)OCO2 | - | - | - | - | -
COc1ccc2oc(C(=O)N(Cc3ccco3)Cc3cccs3)c(C)c2c1 | - | - | - | - | 32µM
CC(C)=CCC[C@](C)(O)C1CC[C@]2(C)C1C(O)CC1[C@@]3(C)CCC(O)C(C)(C)C3C(O[C@@H]3OC(CO)C(O)C(O)C3O[C@@H]3OC(C)C(O)C(O)C3O)C[C@]12C (some centres not stated) | - | . | - | - | -
